Compounds with a hit are over-represented: about 2.3% of the library has one in this group of screens.
MCL1-BIM inh – disrupts human MCL1 binding to BIM-BH3 peptide; GST-MCL1 / FITC-Bim-BH3 fluorescence polarization; inhibition, % at 10.9 µM; 0.68% of 320,000 active; AID 2057;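 active means inhibition above the mean inhibition of all tested compounds plus 3 SD, set per campaign, cut at about 40% in these data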;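 further: 0% = DMSO wells and 100% = unlabeled Bim-BH3 peptide control; higher means more loss of mP so more displacement of Bim peptide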
Mcl1-Noxa inh – disrupts binding of human Mcl-1 to Noxa peptide; 1.5% of 220,000 active; Q07820; TR-FRET Mcl-1/Noxa peptide binding, 2 h; inhibition, % at 21.7 µM;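 active means compounds that cut the protein-peptide binding signal by more than 50% relative to plate controls in a single-dose test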;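 further: His-tagged Mcl-1 with rhodamine Noxa BH3 peptide and terbium anti-His antibody; 0% = Mcl-1 plus Noxa peptide wells and 100% = peptide-only wells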
Mcl1-Bid inh – Mcl-1/Bid interaction inhibition; Q07820; TR-FRET Mcl-1/Bid-Dy647 peptide binding, 1536-well; inhibition, % at 21.7 µM; 0.97% of 220,000 active;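 active means compounds that cut the binding signal by more than half at the single screening dose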;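 further: His-tagged Mcl-1 with europium anti-His antibody binding Bid BH3 peptide; 0% = Mcl-1 plus peptide wells and 100% = peptide-only wells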
BCLXL inh – inhibitors of human Bcl-xL; GST-Bcl-xL / FITC-Bim BH3 peptide fluorescence polarization; inhibition, % at 10.9 µM; 0.7% of 320,000 active; AID 2129;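 active means inhibition above the mean of all tested compounds plus 3 SD, cutoff set per campaign, cut at about 30% in these data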;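 further: 0% = DMSO wells and 100% = unlabeled Bim-BH3 peptide competitor; inhibitors lower millipolarization by displacing the labeled peptide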
Target sequence (Q07817 whole entry, looked up): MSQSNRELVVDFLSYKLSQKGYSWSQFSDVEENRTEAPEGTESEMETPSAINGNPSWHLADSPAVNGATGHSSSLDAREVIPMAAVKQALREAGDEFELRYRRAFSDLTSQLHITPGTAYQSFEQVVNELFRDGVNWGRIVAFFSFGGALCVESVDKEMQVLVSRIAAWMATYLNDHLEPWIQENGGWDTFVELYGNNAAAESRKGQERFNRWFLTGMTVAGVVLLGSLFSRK
Bim-Mcl-1 – human Bim-Mcl-1 interaction inhibition. 0.1% of 190,000 active. AID 1009. Bead-based flow cytometry, Bim peptide-Mcl-1 binding. inhibition, % at 10 µM. Q07820; in the data active means inhibition above about 40%;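 further: 0% = no compound tracer wells and 100% = peptide blocker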
GLD-1 RNA inh – GLD-1-TGE RNA interaction inhibition (C. elegans); Q17339; 0.44% of 320,000 active; AID 2280; inhibition, % at 5.96 µM; purified GLD-1 + fluorescein TGE RNA, fluorescence polarization;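 active means percent inhibition above a per-plate cutoff, the plate mean of test compounds plus 3 SD, cut at about 30% in these data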;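 further: 0% = DMSO wells with GLD-1 and probe and 100% = wells lacking GLD-1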
Target sequence (Q17339 whole entry, looked up): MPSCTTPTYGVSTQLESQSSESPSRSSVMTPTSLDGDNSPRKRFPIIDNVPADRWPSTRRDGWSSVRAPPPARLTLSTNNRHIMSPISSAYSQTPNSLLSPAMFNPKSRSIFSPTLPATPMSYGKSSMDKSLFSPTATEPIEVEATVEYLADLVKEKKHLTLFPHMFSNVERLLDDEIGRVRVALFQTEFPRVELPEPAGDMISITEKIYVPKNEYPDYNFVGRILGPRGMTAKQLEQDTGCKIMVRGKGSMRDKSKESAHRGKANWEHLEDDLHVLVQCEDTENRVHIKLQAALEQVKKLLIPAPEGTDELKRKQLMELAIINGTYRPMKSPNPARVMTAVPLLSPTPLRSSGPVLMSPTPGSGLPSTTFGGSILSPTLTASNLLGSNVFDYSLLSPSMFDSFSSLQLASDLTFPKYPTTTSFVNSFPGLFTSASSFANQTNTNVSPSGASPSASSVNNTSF
BCLXL inh confirm – counter-screen for MCL1 inhibitors: confirmation of human Bcl-xL inhibitors; shares compounds with MCL1-BIM inh; 54% of 1,700 active; inhibition, % at 10.9 µM; GST-Bcl-xL / FITC-Bim BH3 peptide FP binding;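 active means inhibition above a cutoff equal to the mean inhibition of all tested compounds plus 3 SD, cut at about 30% in these data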;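 further: 0% = DMSO wells and 100% = unlabeled Bim BH3 control peptide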
MCL1 BIM confirm – confirmation of human MCL1 and BIM-BH3 interaction inhibitors; shares compounds with MCL1-BIM inh; GST-MCL1 / FITC-Bim-BH3 fluorescence polarization; inhibition, % at 10.9 µM; 61% of 1,700 active;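 active means inhibition above the average of all tested compounds plus 3 SD, cut at about 40% in these data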;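 further: 0% = DMSO wells and 100% = unlabeled Bim-BH3 control peptide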
* = called active by the depositor; x = no result shown; + = active, no number.

SMILES | MCL1-BIM inh | Mcl1-Noxa inh | Mcl1-Bid inh | BCLXL inh | Bim-Mcl-1 | GLD-1 RNA inh | BCLXL inh confirm | MCL1 BIM confirm
O=C1c2ccccc2C(=O)c2c([N+](=O)[O-])ccc(O)c21 | 5 | 32 | -21 | 24 | x | 4 | x | x
COc1cccc2c1NC(C(=O)O)C1CC=CC21 (configuration not stated) | 96* | 101* | 75* | 79* | 6 | 4 | 57* | 90*
CCCCN(C(=O)c1cccc(-n2cccc2)c1)c1c(N)n(Cc2ccccc2)c(=O)[nH]c1=O | 78* | x | x | 15 | x | -1 | -7 | 30
CC(=O)Nc1ccc(-c2csc(-c3cccnc3)n2)cc1 | 2 | x | x | -1 | x | 1 | x | x
COC(=O)c1cc2n3ccccc3c(C)c(-c3ccccc3)c-2c1C(=O)OC | 119* | -1 | -16 | 110* | -1 | 86* | 111* | 140*
CC(C)(O)C(=O)N=Nc1c(O)[nH]c2ccccc12 | -2 | -11 | 5 | -1 | -5 | 4 | x | x
COc1cc(NC(C)C(=O)N2CC(C)OC(C)C2)cc(OC)c1 (configuration not stated) | 82* | 25 | 1 | 72* | 6 | -23 | 16 | 15
CNC(=O)c1cc(C(=O)c2ccc(C(F)(F)F)cc2)c[nH]1 | 5 | x | x | 3 | x | 1 | x | x
COC(=O)CCCC1=CC2=CC(=O)C(C)(OC(=O)C3CCCC3)C(=O)C2=CO1 (configuration not stated) | 63* | 42 | -62 | 45* | x | 48* | 41* | 63*
CN=c1scc(-c2cccs2)n1/N=C/c1ccc(O)c(O)c1O | 53* | 108* | -50 | 22 | 3 | 8 | 68* | 56*
COC(=O)C1=C(C)OC(N)=C(C#N)C1c1ccccc1F (configuration not stated) | 10 | 8 | -15 | 6 | -4 | 2 | x | x
CC1(C)Cc2c(c(-c3ccco3)nc3sc4c(NCCCO)ncnc4c23)CO1 | 9 | 49 | 2 | 10 | x | -2 | x | x
Cc1ccc(-c2c(=O)n(OCc3ccccn3)c3ccccc3[n+]2[O-])cc1 | x | -13 | -11 | x | -4 | x | x | x
Cc1ccc(N2C(=O)c3cccc4c(N5CCN(C)CC5)ccc(c34)C2=O)c2cccnc12 | + | -5 | -3 | + | 0 | 137* | + | +
Cc1ccc(S(=O)(=O)N2CCCC2)cc1C(=O)NCCOc1ccccc1 | -3 | x | x | 3 | x | 7 | x | x
COc1ccc(OC)c(C2Nc3c(Cl)ccc(C(=O)O)c3C3C=CCC32)c1 (configuration not stated) | 26 | 36 | -18 | 23 | 0 | 9 | x | x
COc1ccccc1NC(=O)Nc1nc(CC(=O)N2CCN(c3ccccc3F)CC2)cs1 | -1 | x | x | -3 | x | 8 | x | x
COc1cc(CNc2ncnc3c2[nH]c2ccc(C)cc23)cc(OC)c1 | -6 | 32 | -3 | 0 | x | 5 | x | x
Cc1ccc(NC2=C(NC(=O)c3ccccc3)C(=O)c3ccccc3C2=O)cc1Cl | 36 | 86* | 3 | 23 | 2 | 1 | x | x
CC(NC(=O)c1cc2sccc2n1C)c1ccc2c(c1)OCCO2 (configuration not stated) | 178* | 32 | 8 | 3 | -3 | 8 | 1 | 4
CCN(CC)S(=O)(=O)c1ccc(N2CCCC2)c(NC(=O)c2ccc(N3CCCC3=O)cc2)c1 | 7 | x | x | 6 | x | 7 | x | x
CCOCCCn1c(=NC(=O)c2cccs2)c(C#N)cc2c(=O)n3ccccc3nc21 | 97* | 20 | -9 | 91* | x | 55* | 62* | 75*
O=C(N/N=C/c1cccc(F)c1)c1cc(-c2ccco2)nc2ccccc12 | 74* | 91* | -19 | 16 | -2 | 4 | 24 | 64*
Cc1ccc2c(c1)N(CC(=O)NCCC1=CCCCC1)C(=O)c1cccnc1O2 | 6 | x | x | 4 | x | 5 | x | x
O=C(c1cccc(-n2cccc2)c1)N1CCN(S(=O)(=O)c2ccccc2)CC1 | 51* | x | x | 12 | x | 2 | 32* | 88*
SMILES | MCL1-BIM inh | Mcl1-Noxa inh | Mcl1-Bid inh | BCLXL inh | Bim-Mcl-1 | GLD-1 RNA inh | BCLXL inh confirm | MCL1 BIM confirm
COc1ccc(C(=O)N/C(=C\c2ccc(SC)cc2)C(=O)NCCCn2ccnc2)cc1OC | x | x | x | x | x | -4 | x | x
O=C(NCC(c1ccco1)N1CCc2ccccc2C1)C(=O)Nc1ccccc1 (configuration not stated) | 4 | x | x | 2 | x | 5 | x | x
CC1=C(C(=O)OCC(C)C)C(c2cc3c(cc2Br)OCO3)NC(=O)N1C (configuration not stated) | 6 | 10 | -15 | 3 | 1 | 7 | x | x
COc1ccc(OCCN2CCN(C(=O)c3ccc(OC)c(OC)c3)CC2)cc1 | -3 | x | x | 2 | x | -8 | x | x
COCCN1C(=O)Cc2c1nc(N)c1c(N)nc(N3CCN(c4ccc(F)cc4)CC3)c(C#N)c21 | 42* | 61* | -6 | 21 | 0 | 0 | 7 | 17
Brc1ccc(C2Nc3cccc4cccc(c34)N2)o1 | 55* | 65* | -1 | 51* | -1 | 20 | 23 | 29
O=C1N=C(N2C=CC(=C3C=CNC=C3)C=C2)/C(=C/N=NC(=O)c2ccccc2O)S1 | 115* | x | x | 99* | x | 81* | 84* | 114*
Cc1ccc(NC(=O)CSc2nnc(-c3cc(C)[nH]n3)n2N)c(C)c1 | -8 | x | x | -5 | x | 0 | x | x
COCCn1cnc2c(c1=O)c1nc3ccccc3nc1n2/N=C/c1ccco1 | 11 | -15 | -18 | 7 | x | -1 | x | x
CCOc1cc(C2C3=C(CCCC3=O)N(C)C3=C2C(=O)CCC3)cc(Cl)c1O | 50* | 8 | -22 | 24 | 0 | 11 | 26 | 24
O=C(O)CCCNc1cc(N2CCN(C(=O)c3ccco3)CC2)c2noc3c2c1C(=O)c1ccccc1-3 | 157* | x | x | 135* | x | 99* | 193* | 164*
Cc1cc(-c2nn(C)c(=O)c3ccccc23)ccc1CNC(=O)NC1CCCCC1 | 3 | 7 | 19 | 4 | 0 | 1 | x | x
CC(C)C(C(=O)O)N1C(=O)/C(=C/C=C/c2ccco2)SC1=S (configuration not stated) | 95* | 102* | 98* | 71* | 0 | 6 | 32* | 37
COc1ccccc1C(=O)C1CCCN(C(=O)c2cnn(C(C)C)c2)C1 (configuration not stated) | 1 | x | x | 5 | x | 4 | x | x
CCCN(CCC)C(=O)c1ccc2c(c1)N(CC)C(=O)c1ccccc1S2(=O)=O | 127* | x | x | 117* | x | 72* | 8 | 5
COc1ccc(C(=O)N/N=C/c2cc3ccccc3[nH]c2=S)cc1 | 44* | 44 | -107 | 17 | 27 | 11 | 7 | 28
CC(C)OC(=O)CC(=O)c1sc2nc3c(cc2c1N)CN(C)CC3 | 98* | 57* | -16 | 84* | 6 | 53* | 60* | 72*
